“And” between values parts separate entries of the source, which are not always exact repeats. Equal entries are not always repeated. The panel holds about 79,000 compounds, 15% with a hit somewhere; the sample as a whole holds those more often. More than one record can exist for a structure, and the calls need not agree. The source made the active and inactive calls. Rule as the data show it: active = growth inhibition above about 70%; inactive = the rest.
Key:
[1] = NCI Yeast Anticancer Drug Screen. Data for the rad50 strain (AID 155);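 also: 0% = growth of vehicle-only cultures of the same strain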; settings: S. cerevisiae rad50 strain growth inhibition; at 50.0 µM; stronger effect = higher value
In short: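 DNA repair mutant yeast, compound exposure, growth read-out; inhibition is taken relative to vehicle.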

[2] = NCI Yeast Anticancer Drug Screen. Data for the mec2-1 strain (AID 157); settings: S. cerevisiae mec2-1 strain, at 50.0 µM, stronger effect = higher value
In short: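 Compounds were applied to mec2-1 yeast cells. Their growth was then compared with that of vehicle-treated cultures to give growth inhibition.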

[3] = NCI Yeast Anticancer Drug Screen. Data for the sgs1 mgt1 strain (AID 161);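 also: 0% = growth of cultures given vehicle only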; settings: S. cerevisiae sgs1 mgt1 strain, at 50.0 µM, stronger effect = higher value
In short: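 Yeast cells carrying a defined DNA-repair defect were exposed to test compounds. Growth inhibition was measured relative to vehicle-treated controls.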

[4] = NCI Yeast Anticancer Drug Screen. Data for the cln2 rad14 strain (AID 165);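 also: 0% = growth equal to vehicle treated cultures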; settings: S. cerevisiae cln2 rad14 strain, at 50.0 µM, stronger effect = higher value
In short: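 Strain: cln2 rad14 yeast, altered in cell cycle control and DNA damage repair. Read-out: growth inhibition vs vehicle.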

[5] = NCI Yeast Anticancer Drug Screen. Data for the bub3 strain (AID 167); settings: S. cerevisiae bub3 mutant strain, at 50.0 µM, stronger effect = higher value
In short: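 In this screen, a yeast mutant lacking normal mitotic checkpoint function is challenged with compound. Relative growth versus vehicle gives the inhibition value.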

[6] = NCI Yeast Anticancer Drug Screen. Data for the mlh1 rad18 strain (AID 175); settings: S. cerevisiae mlh1 rad18 strain growth inhibition; at 50.0 µM; stronger effect = higher value
In short: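 A repair-deficient yeast strain is exposed to test compound, and growth is scored relative to vehicle-treated controls.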

SMILES | growth inhibition [1] | growth inhibition [2] | growth inhibition [3] | growth inhibition [4] | growth inhibition [5] | growth inhibition [6]
Nc1ccc(C(=O)NCC(=O)O)cc1 | 13.4% (inactive) and 10.3% (inactive) | 3.65% (inactive) and -4.8% (inactive) | 3.25% (inactive) and 5.05% (inactive) | -41.3% (inactive) and 15.2% (inactive) | 6.75% (inactive) and -3.5% (inactive) | 0.4% (inactive) and 16.7% (inactive)
CC(C)CC(CC(C)C)=NNc1ccc([N+](=O)[O-])cc1[N+](=O)[O-] | -12.9% (inactive) and -0.9% (inactive) | 6.5% (inactive) and -18.6% (inactive) | -10% (inactive) and -6.9% (inactive) | -33.3% (inactive) and 19.9% (inactive) | 12.3% (inactive) and -10.9% (inactive) | -13.9% (inactive) and 19.4% (inactive)
CC(=O)OC1COC(N2CCc3ccccc32)C(OC(C)=O)C1OC(C)=O (stereo unspecified) | -16.2% (inactive) and -19% (inactive) | -2.95% (inactive) and -28% (inactive) | -33% (inactive) and -34.4% (inactive) | -6.75% (inactive) and -2.5% (inactive) | -27.7% (inactive) and -17.9% (inactive) | -25.2% (inactive) and -33.2% (inactive)
O=c1cc2oc3cc(O)c(O)cc3c(-c3ccccc3)c-2cc1O | -4.25% (inactive) and 15.2% (inactive) | -16.1% (inactive) and 32.5% (inactive) | -3.15% (inactive) and 25.9% (inactive) | -5.9% (inactive) and -23.8% (inactive) | -10.2% (inactive) and 15.9% (inactive) | -4.15% (inactive) and 34.9% (inactive)
CCOc1ccc(C(C)=O)cc1 | 10.7% (inactive) and -0.6% (inactive) | 5.25% (inactive) and 3.75% (inactive) | 5.85% (inactive) and 3.85% (inactive) | 10.9% (inactive) and 1.45% (inactive) | 5.5% (inactive) and 3.65% (inactive) | -2.05% (inactive) and -7.45% (inactive)
CCCCCCCc1ccc(OC2OC(COC(C)=O)C(OC(C)=O)C(OC(C)=O)C2OC(C)=O)cc1 (stereo unspecified) | -7% (inactive) and -26.1% (inactive) | -12.1% (inactive) and 13.8% (inactive) | -30.4% (inactive) and 1.4% (inactive) | -7.45% (inactive) and 37.9% (inactive) | 5.55% (inactive) and 9.7% (inactive) | -6% (inactive) and 10.6% (inactive)
COc1ccc2c(c1)-c1nn(CCCN(C)C)c3ccc([N+](=O)[O-])c(c13)N2 | 76.2% (active) and 67.2% (inactive) | 8% (inactive) and 12.3% (inactive) | 23.9% (inactive) and -28.4% (inactive) | 10.7% (inactive) and 20.6% (inactive) | 27.8% (inactive) and -60.1% (inactive) | 39.7% (inactive) and 28.5% (inactive)
CC(C)(O)C(I)C[n+]1ccccc1 (stereo unspecified) | 38.5% (inactive) and -7.55% (inactive) | 41.6% (inactive) and -2.95% (inactive) | 50.5% (inactive) and -28.9% (inactive) | 4.9% (inactive) and -6.9% (inactive) | 39.9% (inactive) and 0.85% (inactive) | 46.9% (inactive) and -7.3% (inactive)
O=C(O)CN(CCO)CCO | -17.9% (inactive) and -21.6% (inactive) | 7.65% (inactive) and -16.6% (inactive) | 21.4% (inactive) and 12.2% (inactive) | -29.1% (inactive) and 1.45% (inactive) | -27.9% (inactive) and -16.8% (inactive) | -18% (inactive) and 10.1% (inactive)
O=CNc1ccc(C(F)(F)F)cc1 | -16.9% (inactive) and 16.4% (inactive) | -6.85% (inactive) and -3.6% (inactive) | -3.3% (inactive) and 6.35% (inactive) | -10.9% (inactive) and 14.7% (inactive) | -8.8% (inactive) and 25.4% (inactive) | 5.3% (inactive) and 10.9% (inactive)
c1ccc(C(c2ccccc2)N2CCCC2)cc1 | -4.05% (inactive) and 7.15% (inactive) | -14.7% (inactive) and 10.8% (inactive) | -5.7% (inactive) and 4.6% (inactive) | 41.1% (inactive) and -0.2% (inactive) | 2.25% (inactive) and 3.7% (inactive) | 25.9% (inactive) and -7% (inactive)
O=c1c(I)c[nH]cc1I | -12.1% (inactive) and -3.2% (inactive) | -15.9% (inactive) and 14.1% (inactive) | -24.1% (inactive) and 4.45% (inactive) | 3.35% (inactive) and 22.6% (inactive) | -9.4% (inactive) and 15.7% (inactive) | 22.2% (inactive) and 14.8% (inactive)
O=C(O)CC(O)C(=O)O (stereo unspecified) | -2.95% (inactive) and 0.45% (inactive) | -20.2% (inactive) and 3.55% (inactive) | -39.1% (inactive) and -1.05% (inactive) | -19.6% (inactive) and 3.85% (inactive) | 5.25% (inactive) and -2.85% (inactive) | -43% (inactive) and -1.2% (inactive)
CC(=O)C1CC(CC(=O)O)C1(C)C (stereo unspecified) | 4.65% (inactive) and 10.1% (inactive) | -7.25% (inactive) and 9.75% (inactive) | -4.4% (inactive) and 12.5% (inactive) | 13.9% (inactive) and 10.6% (inactive) | -1.6% (inactive) and 4.9% (inactive) | 3.3% (inactive) and 14.9% (inactive)
C/C=C(\C)c1cc(=O)c2c(C)cc3c(c2o1)C(=O)c1c(O)c(C2CC(C)(N(C)C)C(O)C(C)O2)cc(C2CC(N(C)C)C(O)C(C)O2)c1C3=O (stereo unspecified) | 1.95% (inactive) and 21.3% (inactive) | -16% (inactive) and 10.7% (inactive) | 14.6% (inactive) and 17.4% (inactive) | 3.4% (inactive) and 25.8% (inactive) | 8.2% (inactive) and 9.4% (inactive) | -5.8% (inactive) and 10.2% (inactive)
COc1nc2c(c(=O)n1C)NC(C(O)C(O)CO)C=N2 (stereo unspecified) | -34.7% (inactive) and -26.7% (inactive) | -20.6% (inactive) and -33.5% (inactive) | -23.8% (inactive) and -25.8% (inactive) | -5.05% (inactive) and 8.25% (inactive) | -14.8% (inactive) and -15.7% (inactive) | -23.4% (inactive) and -17.4% (inactive)
CCc1cc(-c2ccc(OC)cc2)c(C#N)c(=S)n1C1OC(COC(C)=O)C(OC(C)=O)C(OC(C)=O)C1OC(C)=O (stereo unspecified) | 40% (inactive) and 5.75% (inactive) | 1.35% (inactive) and -4.9% (inactive) | -10.4% (inactive) and -18.7% (inactive) | -20.9% (inactive) and -29.4% (inactive) | -0.9% (inactive) and 1.85% (inactive) | 11.2% (inactive) and 7.05% (inactive)
C/C=C(\C)C(=O)O | 17.6% (inactive) and -9.95% (inactive) | 9.3% (inactive) and -5.05% (inactive) | -4.9% (inactive) and -41.8% (inactive) | 13.2% (inactive) and 2.25% (inactive) | 11.4% (inactive) and -42.2% (inactive) | 25% (inactive) and 9.75% (inactive)
COc1cc(C=O)ccc1O | 0.2% (inactive) and 12.1% (inactive) | -0.35% (inactive) and 2.65% (inactive) | -5.95% (inactive) and 15.9% (inactive) | 4.45% (inactive) and 6.3% (inactive) | -1.9% (inactive) and 13.4% (inactive) | 7.75% (inactive) and 14.2% (inactive)
CCCN=C(N)C(N)=NCCC (tested in a mixture with another compound) | 0.4% (inactive) and 6.5% (inactive) | -3.95% (inactive) and 7.35% (inactive) | 9% (inactive) and 26.4% (inactive) | -21.4% (inactive) and 7.55% (inactive) | 12.6% (inactive) and 3.75% (inactive) | 6.65% (inactive) and 10% (inactive)
CC(C)CCC(N)C(=O)O (stereo unspecified) | -11.7% (inactive) and 0.15% (inactive) | -14.9% (inactive) and -0.55% (inactive) | -11.5% (inactive) and -6% (inactive) | -42.5% (inactive) and -15.7% (inactive) | -3.25% (inactive) and 3.75% (inactive) | -22.6% (inactive) and -2% (inactive)

Source: PubChem BioAssay (NCI)
